We go through 33 sequences from publication PMC5700166.

For experiment [1], the target named is T1, GST-Nv-NF-kB (Ser allele) (Nematostella vectensis, UniProt A7UNT2 2-411).
T1 sequence: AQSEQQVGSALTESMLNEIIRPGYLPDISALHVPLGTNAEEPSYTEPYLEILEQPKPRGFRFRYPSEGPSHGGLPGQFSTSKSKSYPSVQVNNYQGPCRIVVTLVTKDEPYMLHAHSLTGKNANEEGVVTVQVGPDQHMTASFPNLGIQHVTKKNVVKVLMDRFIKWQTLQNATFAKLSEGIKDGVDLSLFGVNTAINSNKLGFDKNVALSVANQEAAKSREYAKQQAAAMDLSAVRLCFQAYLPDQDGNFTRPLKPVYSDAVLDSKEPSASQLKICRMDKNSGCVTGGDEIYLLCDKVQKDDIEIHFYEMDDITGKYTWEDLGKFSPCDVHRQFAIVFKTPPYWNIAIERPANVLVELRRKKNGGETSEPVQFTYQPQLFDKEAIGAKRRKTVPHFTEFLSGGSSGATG
The experiment in a line: protein-binding microarray (PBM); PBM: ~300 nM protein, 6 mM HEPES pH 7.8, 80 mM KCl, 0.5 mM EDTA, 0.5 mM EGTA, 6% glycerol, 35 ng/ul poly-dIdC, 1% milk, 1 h, room temperature; Ap Aiptasia and Nv Nematostella (sea anemones) / Co Capsaspora / Aq Amphimedon (sponge) / Dm Drosophila / Hu human; RHD is the Rel homology domain; high values mean tight binding. Conditions: dsDNA, one strand shown.

Experiment [2] has as its target GST-Hu-p50 (Homo sapiens, UniProt P19838 7-356). The experiment is described as above. The settings on record: dsDNA, one strand shown.

Sequence of GST-Hu-p50 (P19838 7-356): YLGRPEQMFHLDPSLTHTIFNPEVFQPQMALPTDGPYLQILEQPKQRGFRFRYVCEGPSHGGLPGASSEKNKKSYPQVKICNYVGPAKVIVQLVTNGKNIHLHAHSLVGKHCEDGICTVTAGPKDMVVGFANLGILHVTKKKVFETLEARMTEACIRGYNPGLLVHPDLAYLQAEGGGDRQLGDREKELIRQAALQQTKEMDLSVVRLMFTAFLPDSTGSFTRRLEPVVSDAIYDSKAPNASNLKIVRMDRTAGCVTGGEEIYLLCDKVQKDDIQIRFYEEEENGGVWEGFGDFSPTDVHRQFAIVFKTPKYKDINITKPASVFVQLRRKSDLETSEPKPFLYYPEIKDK

Take “CCGATTAACATCAGGATCTCCCCTGATGTTAATCGGGTCTTGATTCGCTTGACGCTGCTG”: the values for the binding signal in experiment [1] and in experiment [2] were 5.15 z-score and 4.48 z-score, respectively.
For “CCGATTAACATCAGGGTAAAACCTGATGTTAATCGGGTCTTGATTCGCTTGACGCTGCTG” the same measures were 3.53 z-score and 2.56 z-score.
For “CCGATTAACATCATCTGGGAAAATGATGTTAATCGGGTCTTGATTCGCTTGACGCTGCTG” the same measures were 4.03 z-score and 1.96 z-score.
For “CCGATTAACATCAGGGAATGCACTGATGTTAATCGGGTCTTGATTCGCTTGACGCTGCTG” the same measures were 2.1 z-score and 2.28 z-score.
Take “CCGATTAACATCAGAAATTTTCCTGATGTTAATCGGGTCTTGATTCGCTTGACGCTGCTG”: the binding signal in experiment [1] turned out to be 1.33 z-score; in experiment [2] it was 2.13 z-score.
The like results for “CCGATTAACATCAGGGAAAGAAATGATGTTAATCGGGTCTTGATTCGCTTGACGCTGCTG” were, in that order, 3.86 z-score and 2.62 z-score.
For “CCGATTAACATCACTCCCTAAAATGATGTTAATCGGGTCTTGATTCGCTTGACGCTGCTG” the same measures were 1.75 z-score and 2.32 z-score.
For “CCGATTAACATCACTGGGATTTCTGATGTTAATCGGGTCTTGATTCGCTTGACGCTGCTG” the same measures were 1.8 z-score and 2.5 z-score.
Consider “CCGATTAACATCAGTCCCGCACTTGATGTTAATCGGGTCTTGATTCGCTTGACGCTGCTG”, for which the binding signal in experiment [1] stood at 1.03 z-score; in experiment [2], 1.18 z-score.
The like results for “CCGATTAACATCAAGTACCCCCATGATGTTAATCGGGTCTTGATTCGCTTGACGCTGCTG” were, in that order, 3.01 z-score and 2.36 z-score.
With “CCGATTAACATCAGGTAATTTACTGATGTTAATCGGGTCTTGATTCGCTTGACGCTGCTG”, the binding signal stood at 3.5 z-score in experiment [1] and 2.79 z-score in experiment [2].
As for “CCGATTAACATCACCCATGGGAATGATGTTAATCGGGTCTTGATTCGCTTGACGCTGCTG”, the values for the binding signal in experiment [1] and in experiment [2] were 1.02 z-score and 1.43 z-score, respectively.
The like results for “CCGATTAACATCACGTTCCCCCCTGATGTTAATCGGGTCTTGATTCGCTTGACGCTGCTG” were, in that order, 5.78 z-score and 5.15 z-score.
The like results for “CCGATTAACATCAGGGGGGGTACTGATGTTAATCGGGTCTTGATTCGCTTGACGCTGCTG” were, in that order, 4.19 z-score and 3.91 z-score.
For “CCGATTAACATCAAAAAGGGAAATGATGTTAATCGGGTCTTGATTCGCTTGACGCTGCTG” the same measures were 6.22 z-score and 3.72 z-score.
Turning to “CCGATTAACATCAGGAATCCCTATGATGTTAATCGGGTCTTGATTCGCTTGACGCTGCTG”, the binding signal in experiment [1] was determined as 1.72 z-score; in experiment [2], 1.89 z-score.
The like results for “CCGATTAACATCACCGATTTCCCTGATGTTAATCGGGTCTTGATTCGCTTGACGCTGCTG” were, in that order, 5.28 z-score and 3.65 z-score.
On to “CCGATTAACATCAGGGACTCACCTGATGTTAATCGGGTCTTGATTCGCTTGACGCTGCTG”, for which the values for the binding signal in experiment [1] and in experiment [2] were 2.72 z-score and 3 z-score, respectively.
Turning to “CCGATTAACATCACGGTACTTCCTGATGTTAATCGGGTCTTGATTCGCTTGACGCTGCTG”, the values for the binding signal in experiment [1] and in experiment [2] were 4.94 z-score and 2.86 z-score, respectively.
For “CCGATTAACATCAGGGACTTACCTGATGTTAATCGGGTCTTGATTCGCTTGACGCTGCTG” the same measures were 5.49 z-score and 4.61 z-score.
For “CCGATTAACATCAAACTTTCCCATGATGTTAATCGGGTCTTGATTCGCTTGACGCTGCTG” the same measures were 4.64 z-score and 4.07 z-score.
For “CCGATTAACATCAATTCCCGTACTGATGTTAATCGGGTCTTGATTCGCTTGACGCTGCTG” the same measures were 1.96 z-score and 1.41 z-score.
Take “CCGATTAACATCAAGTCCCCCAATGATGTTAATCGGGTCTTGATTCGCTTGACGCTGCTG”: the binding signal stood at 3.54 z-score in experiment [1] and 4.25 z-score in experiment [2].
The like results for “CCGATTAACATCAGGAACTACCCTGATGTTAATCGGGTCTTGATTCGCTTGACGCTGCTG” were, in that order, 2.02 z-score and 2.58 z-score.
For “CCGATTAACATCAAAACAACCCCTGATGTTAATCGGGTCTTGATTCGCTTGACGCTGCTG” the same measures were 2.19 z-score and 3.88 z-score.
The like results for “CCGATTAACATCAGGGAGATTTGTGATGTTAATCGGGTCTTGATTCGCTTGACGCTGCTG” were, in that order, 3.43 z-score and 3.58 z-score.
On to “CCGATTAACATCAAAAAAAGTCCTGATGTTAATCGGGTCTTGATTCGCTTGACGCTGCTG”, for which the binding signal in experiment [1] is 1.42 z-score; in experiment [2] it was 2.19 z-score.
On to “CCGATTAACATCAGGAGAACCCCTGATGTTAATCGGGTCTTGATTCGCTTGACGCTGCTG”, for which the binding signal in experiment [1] is 1.24 z-score; in experiment [2] it was 3.68 z-score.
Consider “CCGATTAACATCAGGGAACTTTATGATGTTAATCGGGTCTTGATTCGCTTGACGCTGCTG”, for which the binding signal in experiment [1] turned out to be 3.6 z-score; in experiment [2] it was 3.66 z-score.
For “CCGATTAACATCAAATTCCCTCGTGATGTTAATCGGGTCTTGATTCGCTTGACGCTGCTG” the same measures were 4.74 z-score and 3.62 z-score.
For “CCGATTAACATCAGGGAACAACCTGATGTTAATCGGGTCTTGATTCGCTTGACGCTGCTG” the same measures were 1.65 z-score and 2.25 z-score.
For “CCGATTAACATCAAATTGCCCCCTGATGTTAATCGGGTCTTGATTCGCTTGACGCTGCTG” the same measures were 4.54 z-score and 4.59 z-score.
Consider “CCGATTAACATCAGGGAATTAAATGATGTTAATCGGGTCTTGATTCGCTTGACGCTGCTG”, for which the binding signal in experiment [1] stood at 3.98 z-score; in experiment [2], 2.43 z-score.
